Bioassay records deposited in PubChem by National Center for Advancing Translational Sciences (NCATS).
D1 potentiator – enhances dopamine response at the human D1 receptor; HEK293 TREx D1 cells, calcium flux, dopamine EC20 potentiation; potentiation, % at 10 µM; actives 0.036% (n = 360,000); in the data active = potentiation above about 30%
Target sequence (P21728 whole entry, looked up): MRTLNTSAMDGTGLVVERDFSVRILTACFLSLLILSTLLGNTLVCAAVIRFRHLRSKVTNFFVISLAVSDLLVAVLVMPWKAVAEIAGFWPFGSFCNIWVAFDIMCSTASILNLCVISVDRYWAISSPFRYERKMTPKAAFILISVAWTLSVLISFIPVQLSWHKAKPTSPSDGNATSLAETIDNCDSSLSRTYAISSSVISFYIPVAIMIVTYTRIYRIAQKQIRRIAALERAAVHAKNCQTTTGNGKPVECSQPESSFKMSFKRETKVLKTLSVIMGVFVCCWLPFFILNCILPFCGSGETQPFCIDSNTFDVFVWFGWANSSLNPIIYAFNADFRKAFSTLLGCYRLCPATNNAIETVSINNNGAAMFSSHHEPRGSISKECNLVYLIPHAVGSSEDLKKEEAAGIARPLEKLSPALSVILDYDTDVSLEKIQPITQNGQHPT
D1 antag – antagonists of human D1 dopamine receptor | HEK293 TREx D1 cells, calcium flux, dopamine EC80; hits give low values | activity change, negative = inhibition, % at 10 µM | actives 3.2% (n = 360,000) | AID 504652; in the data active = activity change below about -30%
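Compound effects on dopamine-evoked calcium signalling were measured in tetracycline-induced HEK293 Trex D1 cells. Dopamine at EC80 followed a 180 s compound pre-read, and fluorescence was tracked kinetically for 180 s more.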
TRHR PAM – TRH receptor (human) allosteric enhancement; P34981; TRHR cells, fluo-8 calcium fluorescence, EC20 TRH enhancement; enhancement, % at 2 µM; actives 0.66% (n = 360,000); in the data active = enhancement above about 30%
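TRHR-expressing cells loaded with fluo-8 calcium dye were read kinetically (ex 480/em 530) during compound addition, then stimulated with an EC20 of TRH (10 nM final). Enhancement of the Gq-mediated intracellular calcium response was scored.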
D1 agonist – human D1 receptor agonism. P21728. HEK293 T-REx D1 cells, calcium flux, agonist mode. activation, % at 2 µM. actives 1% (n = 360,000)
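Tetracycline-induced HEK293 TREx D1 cells, force-coupled to calcium signalling, were dye-loaded with a no-wash calcium kit. Compound was pin-added after a 10 s baseline. Fluorescence was read kinetically at 1 cycle/s for 180 s, with calcium rises flagged as agonism.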
TRHR ag – TRH receptor (human) agonism; TRHR cells, calcium flux fluo-8, FDSS agonist mode; activation, % at 2 µM; AID 493084; P34981; actives 0.18% (n = 360,000)
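Read-out: compound-evoked intracellular calcium rise in TRHR cells, fluo-8 dye, kinetic FDSS fluorescence at 1 s/cycle following a 10-cycle baseline. Cells cultured overnight before dye loading (30 min–1.5 h, RT).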
Large screens that a line does not name were inactive; ! = not confirmed by another sample. A selection: hits, their analogues and other compounds. The true share with any hit is near 4.7%. Rule as the data show it, unless noted: active = activation above about 30%; inactive = the rest.

O=C(Nc1cccc(Br)c1)c1ccc(Cl)c(S(=O)(=O)N2CCOCC2)c1	none
CCCNC(=O)C(=O)NCCC1=CCCCC1	none
COc1ccc(Br)cc1CNC(=O)CCc1cn(Cc2ccc(C)cc2)c2ccccc12	none
CCOC(=O)C1=C(c2ccccc2)N=c2s/c(=C\c3cc(OC)c(OC)c(OC)c3)c(=O)n2C1c1cccs1 (stereo unspecified)	D1 agonist 240
O=C(O)Cc1ccc(NC(=S)NCc2ccco2)cc1	D1 antag -39.5
CN1CCN(S(=O)(=O)c2cccc(C(=O)Nc3nc(-c4ccccc4)cs3)c2)CC1	D1 antag -32
O=C(N/N=C/c1c[nH]c2ccccc12)c1ccc([N+](=O)[O-])cc1Cl	D1 antag -47.8
O=C(c1ccccc1Cl)N1CCc2ccccc2C1	none
CC1(C)CC(=O)C2=C(C1)NC(=O)CC2c1cc(F)ccc1F (stereo unspecified)	none
CSc1ccc(-c2nc3cccc(C)n3c2Nc2ccc3c(c2)OCO3)cc1	none
CCCCOc1ccc(CSc2nnc(C)n2N)cc1[N+](=O)[O-]	none
CCOc1ccccc1NC(=O)n1ncc2cc(Cl)ccc21	none
O=C(c1cccc(S(=O)(=O)N2CCN(c3ccc(F)cc3)CC2)c1)N1CCCCCCC1	none
COc1ccc(C)cc1NC(=O)C(Sc1nnnn1C)c1ccccc1 (stereo unspecified)	none
O=c1c(Oc2ccccc2Br)c(C(F)(F)F)oc2c(CN3CCCC3)c(O)ccc12	TRHR PAM 32.4
O=C(O)c1ccc(NS(=O)(=O)c2ccc(Cl)c(Cl)c2)cc1O	D1 antag -31
O=C(CNc1ccccc1)N/N=C/c1cc([N+](=O)[O-])ccc1N1CCCC1	D1 antag -31
C/C(Cn1cnc([N+](=O)[O-])n1)=N/NC(=O)COc1c(Cl)cc(Cl)cc1Cl	D1 antag -30
COc1ccc(OC)c(CNC(=O)c2ccc(N3Cc4ccccc4Oc4ncccc43)s2)c1	none
COc1ccc(F)cc1COc1nc(C)nc2ccccc12	none
Cc1ccccc1OCc1nc2ccccc2n1Cc1ccccc1Cl	none
COc1ccc(-c2cc(C(C)=O)c(C)n2CCC(=O)NCc2ccc(F)cc2)cc1	none
O=C(Nc1ccncc1)c1ccc(-c2ccccc2)cc1	D1 antag -39
CCC(Oc1ccccc1)C(=O)Nc1ccc2oc(-c3ccc(OC)cc3)nc2c1 (stereo unspecified)	none
COc1ccccc1NC(=O)Cn1c(=O)c(CNc2ccccc2)cc2cc(OC)c(OC)cc21	D1 agonist 69
CC(C)(C)c1ccc(OCCNCc2ccccc2)cc1	D1 agonist 43
C=C(C)CC1Nc2ccccc2NC1CC(=C)C (stereo unspecified)	D1 antag -62
CCOc1ccc(C(=O)Nc2onc3c2CCCC3)cc1	none
Cc1cc(C)cc(C(=O)N(CCc2ccccc2)C2CC3CCC(C2)N3C)c1 (stereo unspecified)	D1 antag -31
Cc1ccc(N(CC(=O)N2CCN(c3cc(C)ccc3C)CC2)S(=O)(=O)c2c(C)nn(C)c2C)cc1	none
N#CCc1nn(Cc2ccc(F)cc2)c(=O)c2ccccc12	D1 antag -32
COC(=O)c1cccc(NC(=O)Nc2ccc(Cl)cc2)c1	D1 antag -34.5
COc1cccc(CNC(=O)c2cc(C)nc3c2c(C)nn3-c2cccc(F)c2)c1	D1 agonist 32.6
CC(C)c1nc2ccccc2n1CC(O)COC1CCCCC1 (stereo unspecified)	none
CN(CC(=O)Nc1ccc(F)cc1)C(=O)COc1ccccc1Cc1ccccc1	D1 antag -85
C#CCOCCOCCOCCNc1nc(N2CCN(C(=O)CCCCCCCCCCNC(=O)[C@H](CCCCN)n3cc(C)nn3)CC2)nc(N2CCN(C(=O)CCCCCCCCCCNC(=O)[C@@H]([C@H](C)O)n3cc(C)nn3)CC2)n1	D1 agonist 33.8
CCc1nnc(NS(=O)(=O)c2ccc(NC(=S)NC(=O)c3ccc(Br)cc3)cc2)s1	TRHR PAM 34.9
CCOCC(=O)Nc1nnc(C2CCCCC2)s1	D1 antag -35.8
Oc1c(C(c2ccccc2Cl)N2CCC(O)CC2)sc2nc(-c3ccco3)nn12 (stereo unspecified)	none (no result: D1 antag)
CCCNC(=S)Nc1ccc(Oc2ccccc2)cc1	none
Cc1ccc(CNC(=O)c2ccc(OCC3CCCO3)cc2)cc1 (stereo unspecified)	D1 antag -71
CC(=O)Nc1ccc(S(=O)(=O)NCCOc2ccc(Cl)cc2C)cc1	none
Cc1ccc(NC(=O)C2CCCN(S(=O)(=O)c3ccc4c(c3)oc(=O)n4C)C2)cc1Cl (stereo unspecified)	D1 antag -31
O=c1c2cc3c(cc2[nH]c(=S)n1CCN1CCOCC1)OCO3	D1 antag -49.6
CCN(Cc1ccccc1)C(=O)c1cccc(S(=O)(=O)N2CCN(c3ccccc3)CC2)c1	none
O=C(CCn1c(=O)sc2ccccc21)NCc1ccc2c(c1)OCO2	none
CCC(OC(=O)c1ccco1)C(=O)NCc1ccc(C)cc1 (stereo unspecified)	D1 antag -77
Cc1cc2c(s1)c1cnn(Cc3c(F)ccc(C)c3Cl)c(=O)c1n2C	none
CCN(CC)CCNC(=O)c1ccc(NC(=O)Cc2ccccc2F)cc1	none
O=C(CCCN=C1NS(=O)(=O)c2ccccc21)OCC(=O)c1ccccc1	D1 antag -30
O=c1c2ccccc2n(Cc2ccccc2F)c(=O)n1-c1cccc(F)c1	none
COc1ccc(NC(=S)NNC(=O)COc2ccc(Cl)cc2Cl)cc1	D1 agonist 44
CN(C)CCCNC(=O)c1ccc(-c2nc(-c3ccc(Cl)cc3)cs2)cc1	D1 antag -58.5
O=C(NNC(=S)NC1CCCCC1)c1sc2ccccc2c1Cl	none
Cc1cccc(S(=O)(=O)Nc2cccc3c2C(=O)c2ccccc2-3)c1	D1 agonist 50
COc1ccc(Cn2ncc3c4sc(C)cc4n(C)c3c2=O)cc1	none
CCN(C(=O)CSc1nc2ccccc2nc1Cc1ccccc1OC)c1ccccc1	D1 antag -45
CCCNC(=O)c1ccc2nc(-c3ccccc3)c(-c3ccccc3)nc2c1	none
Cc1cccc(C)c1Nc1nnc(SCC(=O)NCc2cccs2)s1	none
